Source: PubChem BioAssay AID1159580 (chemical genetic matrix, 2015)
Where “and” joins values, the source holds several entries; their conditions need not be identical. Equal values may be shown once. Hit rate of the full screen: of about 5,500 compounds, about 2,000 (36%) were called active. Not shown: some 18% with an inconclusive outcome. No stated cut-off is given here; in the data, active means normalized growth mostly below about 0.91 (no sharp cut-off); inconclusive means no clear call, values can overlap the other calls; inactive means mostly above about 0.92. The list shows a part of the results.

Experiment: chemical genetic growth profiling, strain panel (AID 1159580);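 further: tested at 20 µM; growth read once vehicle control cultures reached saturation at 30 °C; 1 = growth at the plate median or of vehicle wells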
Settings: S. cerevisiae deletion strains, growth OD

Measured: normalized growth

CSc1nc(NC(C)C)nc(NC(C)C)n1
inactive: locus YAL013W, strain DEP1, stronger effect = lower value 1.01 | locus YAL021C, strain ccr4, stronger effect = lower value 0.969 | locus YAL026C, strain drs2, stronger effect = lower value 0.969 | locus YAL030W, strain snc1, stronger effect = lower value 0.98 | locus YBL061C, strain skt5, stronger effect = lower value 0.968 | locus YBR009C, strain hhf1, stronger effect = lower value 0.979 | locus YBR021W, strain FUR4, stronger effect = lower value 1.04 | locus YBR023C, strain chs3, stronger effect = lower value 0.957 | locus YBR171W, strain sec66, stronger effect = lower value 0.954 | locus YBR229C, strain ROT2, stronger effect = lower value 0.999 | locus YBR231C, strain swc5, stronger effect = lower value 0.961 | locus YBR279W, strain paf1, stronger effect = lower value 0.972 | locus YCL011C, strain gbp2, stronger effect = lower value 0.966 | locus YCL016C, strain dcc1, stronger effect = lower value 0.967 | locus YCL029C, strain bik1, stronger effect = lower value 1.01 | locus YCL061C, strain MRC1, stronger effect = lower value 0.979 | locus YCL069W, strain vba3, stronger effect = lower value 0.975 | locus YCR088W, strain abp1, stronger effect = lower value 0.986 | locus YDL005C, strain med2, stronger effect = lower value 0.981 | locus YDL035C, strain GPR1, stronger effect = lower value 1.02 | locus YDL040C, strain nat1, stronger effect = lower value 0.962 | locus YDL074C, strain BRE1, stronger effect = lower value 1.01 | locus YDL101C, strain DUN1, stronger effect = lower value 1.02 | locus YDL134C, strain PPH21, stronger effect = lower value 1 | locus YDL185W, strain tfp1, stronger effect = lower value 1.03 | locus YDL192W, strain arf1, stronger effect = lower value 1.01 | locus YDR001C, strain nth1, stronger effect = lower value 0.979 | locus YDR069C, strain doa4, stronger effect = lower value 0.977 | locus YDR101C, strain arx1, stronger effect = lower value 1.01 | locus YDR137W, strain rgp1, stronger effect = lower value 0.848 | locus YDR150W, strain NUM1, stronger effect = lower value 0.994 | locus YDR159W, strain sac3, stronger effect = lower value 0.967 | locus YDR162C, strain NBP2, stronger effect = lower value 1.02 | locus YDR195W, strain ref2 0.998 | locus YDR297W, strain sur2, stronger effect = lower value 0.975 | locus YDR318W, strain mcm21, stronger effect = lower value 1.03 | locus YDR334W, strain swr1, stronger effect = lower value 0.968 | locus YDR335W, strain msn5, stronger effect = lower value 0.969 | locus YDR388W, stronger effect = lower value 1.01 | locus YDR392W, strain spt3, stronger effect = lower value 0.958 | locus YDR502C, strain sam2, stronger effect = lower value 1.01 | locus YEL003W, strain gim4, stronger effect = lower value 0.972 | locus YEL037C, strain rad23, stronger effect = lower value 0.975 | locus YEL061C, strain CIN8 (second series), stronger effect = lower value 0.961 | locus YEL061C, strain CIN8, stronger effect = lower value 1 | locus YER015W, strain faa2, stronger effect = lower value 0.973 | locus YER016W, strain bim1, stronger effect = lower value 0.966 | locus YER110C, stronger effect = lower value 1 | locus YER111C, strain swi4, stronger effect = lower value 0.977 | locus YER155C, strain BEM2 (second series), stronger effect = lower value 0.952 | locus YER155C, strain BEM2, stronger effect = lower value 1.01 | locus YER167W, strain BCK2, stronger effect = lower value 0.995 | locus YFR010W, strain ubp6, stronger effect = lower value 0.978 | locus YGL078C, strain dbp3, stronger effect = lower value 1.01 | locus YGL086W, strain mad1, stronger effect = lower value 1.01 | locus YGL167C, strain pmr1, stronger effect = lower value 0.958 | locus YGL173C, strain kem1, stronger effect = lower value 0.964 | locus YGL227W, strain vid30, stronger effect = lower value 0.956 | locus YGL240W, strain doc1, stronger effect = lower value 0.95 | locus YGL248W, strain PDE1, stronger effect = lower value 1.01 | locus YGL253W, strain hxk2, stronger effect = lower value 0.973 | locus YGR078C, strain PAC10, stronger effect = lower value 1.01 | locus YGR135W, strain pre9, stronger effect = lower value 1.01 | locus YGR229C, strain SMI1, stronger effect = lower value 1.02 | locus YGR252W, strain gcn5, stronger effect = lower value 1.14 | locus YHR013C, strain ard1, stronger effect = lower value 0.944 | locus YHR027C, strain rpn1, stronger effect = lower value 0.972 | locus YHR030C, strain SLT2, stronger effect = lower value 1.02 and 1.03 | locus YHR079C, strain IRE1 (second series), stronger effect = lower value 1.01 | locus YHR079C, strain IRE1, stronger effect = lower value 1.03 | locus YHR094C, strain hxt1, stronger effect = lower value 1 | locus YHR129C, strain ARP1, stronger effect = lower value 1.01 | locus YHR142W, strain chs7, stronger effect = lower value 0.95 | locus YHR200W, strain rpn10, stronger effect = lower value 1.01 | locus YIL066C, strain RNR3, stronger effect = lower value 1.03 | locus YIL073C, strain SPO22, stronger effect = lower value 1.02 | locus YIL125W, strain kgd1, stronger effect = lower value 1.01 | locus YIR030C, strain dcg1, stronger effect = lower value 1.02 | locus YJL092W, strain hpr5, stronger effect = lower value 0.981 | locus YJL095W, strain BCK1 (second series), stronger effect = lower value 0.968 | locus YJL095W, strain BCK1, stronger effect = lower value 0.988 and 0.974 | locus YJL115W, strain asf1, stronger effect = lower value 0.978 | locus YJL129C, strain trk1, stronger effect = lower value 0.962 | locus YJL134W, strain LCB3, stronger effect = lower value 1.02 | locus YJL154C, strain vps35, stronger effect = lower value 0.977 | locus YJL164C, strain tpk1, stronger effect = lower value 0.969 | locus YJL166W, strain qcr8, stronger effect = lower value 0.978 | locus YJL168C, strain set2, stronger effect = lower value 1 | locus YJL187C, strain SWE1 (second series), stronger effect = lower value 1.01 | locus YJL187C, strain SWE1, stronger effect = lower value 0.973 | locus YJR043C, strain POL32, stronger effect = lower value 1.02 | locus YJR066W, strain TOR1, stronger effect = lower value 0.968
